Giardia killer = kills Giardia lamblia. 340,000 compounds, 0.15% hits. Giardia lamblia trophozoite viability. activity change, % at 7.66 µM, hits read low; in the data active = activity change below about -80%; inconclusive = between about -30% and that limit;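 note: parasites exposed to compound for two days anaerobically before the ATP read; % is set by controls: 0 for no effect and ±100 for the full control effect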
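Compounds were tested on trophozoites seeded at 100 cells/well and held 48 hrs at 37 deg C anaerobically. An ATP-based luminescent kit measured the remaining live cells.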
uPA surface inh = cell surface uPA generation inhibition. Potency, µM (top dose mostly 38.3 µM), for inactives: at the highest dose activity change, negative = inhibition, actives largely listed as inhibitors. AID 540303. 330,000 compounds, 0.31% hits. cell surface uPA generation assay, qHTS; active = well fitted inhibition curve with a large enough effect; inconclusive = small, poorly fitted or top-dose-only effect; inactive = no such curve, though single readings can be large or run the other way; tested in mouse RAW 264.7 cells; note: potency is the fitted concentration of half-maximal effect; % is set by controls: 0 for no effect and ±100 for the full control effect; nearly all actives have a fitted effect of over 55% in size
TGFb inhibitor = blocks TGF-b signaling | 410,000 compounds, 1.2% hits | AID 588855 | Potency, µM (highest dose often 46.1 µM), without a hit: at the highest dose activity, negative = inhibition, hits mostly inhibitors | HepG2 CAGA-GFP TGF-b/SMAD3 reporter, GFP fluorescence, 18 h; TGF-beta stimulated, 500 pg/mL final; note: potency is the fitted concentration of half-maximal effect; % is set by controls: 0 for no effect and ±100 for the full control effect; nearly all actives have a fitted effect of over 65% in size
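HEPG2 CAGA-GFP reporter cells (1000/well, DMEM with 1% FBS) received compounds, then recombinant TGF-beta at 500 pg/mL final for 18 hours at 37 degrees C. Per-cell GFP summed per well was normalised to unstimulated and stimulated DMSO controls before curve fitting.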
S2 tox = viability counter-screen for ATXN expression inhibitors | Potency, µM (series often up to 56.7 µM), usual class: cytotoxic | 400,000 compounds, 0.49% hits | S2 cells (HEK-293 line with an ATXN2-luciferase reporter) viability, CellTiter-Fluor protease fluorescence, 24 h; note: potency is the fitted concentration of half-maximal effect; nearly all actives have a fitted effect of over 40% in size
HepG2 tox = kills HepG2 cells in TGF-b inhibitor counter-screen | HepG2 CAGA-GFP viability, ATP luminescence, 18 h | Potency, µM (highest dose often 46.1 µM), without a hit: at the top dose activity change, negative = cytotoxicity, most hits filed as cytotoxic | 410,000 compounds, 0.76% hits; note: potency is the fitted concentration of half-maximal effect
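HepG2 CAGA-GFP cells (1000/well, DMEM with 1% FBS) received compound, then TGF-beta at 500 pg/mL final, and were incubated 18 hours at 37 degrees C. Viability was read by CellTiter-Glo luminescence. Media-only wells were set as complete cell-killing and DMSO as no toxicity.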
ATXN2 expr inh = reduces ATXN2 reporter expression in HEK-293 cells; Potency, µM (series often up to 57 µM), without a hit: top-dose activity change, negative = inhibition, hits mostly inhibitors; AID 1745845; HEK-293 ATXN2-luciferase reporter, luminescence, 24 h; 360,000 compounds, 0.72% hits; note: potency is the fitted concentration of half-maximal effect; % is set by controls: 0 for no effect and ±100 for the full control effect; nearly all actives have a fitted effect of over 55% in size
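ATXN2-luciferase reporter cells (luciferase flanked by upstream and downstream ATXN2 gene portions) were treated 24 h at 37 °C with compounds at up to 57 uM. SteadyGlo luminescence gave expression; GF-AFC fluorescence gave viability.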
Starred values were filed as active, the others as inactive; i = inactive; ? = inconclusive; . = not tested or not shown; ! = repeats disagree. Compounds with a hit are over-represented: about 2.6% of the library has one in this group of screens. Unless noted, calls come from the whole dose curve; as a rule, active = well fitted curve in the direction sought with a large enough effect; inconclusive = small, poorly fitted or top-dose-only effect, or another doubt; inactive = no such curve, though single readings can be large; an effect the other way counts as inactive or inconclusive.

SMILES	Giardia killer	uPA surface inh	TGFb inhibitor	S2 tox	HepG2 tox	ATXN2 expr inh
CCC(=O)Nc1ccc(Cl)c(Cl)c1	-13	2%	2%	i	1%	-7%
CCCC1CCCCN1 (stereo not given)	.	.	.	i	.	11%
C[C@H]1CC[C@@H]2[C@@H](C)[C@H]3C(CC4C5CC=C6CC(O[C@@H]7O[C@H](CO)C(O[C@@H]8O[C@@H](C)[C@H](O)[C@@H](O)[C@H]8O)[C@H](O)[C@H]7O[C@@H]7O[C@@H](C)[C@H](O)[C@@H](O)[C@H]7O)CC[C@]6(C)C5CC[C@@]43C)N2C1 (stereo not given in full)	-5	.	14µM*	.	20µM*	.
C[C@]12CC[C@H](O)CC1=CCC1C2CC[C@@]2(C)C1C[C@@H](O)[C@@H]2O (stereo not given in full)	-22	5%	13%	i	-1%	5%
CCOC(=O)c1c(-n2c(C)cc(C=C3C(=O)NC(=S)NC3=O)c2C)sc2c1CCCC2	1	?	?	22µM*	-47%	20µM*
C[C@@H]1CC[C@@]2(OC1)O[C@H]1C[C@H]3[C@@H]4CC=C5C[C@@H](O[C@@H]6O[C@H](CO)[C@@H](O[C@@H]7O[C@@H](C)[C@H](O)[C@@H](O)[C@@H]7O)[C@H](O)[C@@H]6O[C@@H]6O[C@@H](C)[C@H](O)[C@@H](O)[C@@H]6O)CC[C@]5(C)[C@@H]4CC[C@]3(C)[C@@H]1[C@H]2C	.	.	.	.	.	12µM*
CCOC(=O)c1c(N2C(=O)C=CC2=O)sc(C)c1C	-3	?	16µM*	?	-92%	?
CCN1/C(=C\C=C\C2=[N+](CC)c3ccccc3C2(C)C)C(C)(C)c2ccccc21	-8	-12%	?	2.8µM*	-62%	?
C[CH2][Hg][S]c1ccccc1C(=O)O	?	?	4.5µM*	4.5µM*	2.5µM*	6.3µM*
COc1ccc2c(c1)CCc1c(C(=O)Nc3c(C)nn(Cc4ccccc4C)c3C)noc1-2	.	.	13µM*	?	-30%	0%
CC(=O)OC(C)(C)/C=C/C(=O)C(C)(O)C1C(O)CC2(C)C3CC=C4C(CC(O)C(=O)C4(C)C)C3(C)C(=O)CC12C (stereo not given)	4	-4%	?	.	17%	?
COc1cc(NC(=O)c2cc3cc4ccc(C)cc4nc3o2)cc(OC)c1OC	.	.	-27%	?	-16%	?
O=C(Nc1cccc(C(F)(F)F)c1)C1CCCN1S(=O)(=O)c1cccc2nsnc12 (stereo not given)	.	.	?	.	-13%	?
CCN1CCN(c2cc(C)c3cc(NC(=O)c4ccc(OC)c(OC)c4)ccc3n2)CC1	-5	7.9µM*	75%	?	-31%	-8%
Cc1cccc(NC(=O)Cn2c(=O)oc3cc(S(=O)(=O)N4CCCCCC4)ccc32)c1	.	.	.	.	-34%	.
C=CC[C@@H](CC(=O)N(CCO)Cc1ccccc1)C(=O)NC[C@@H](OC(=O)[C@@H](CC=C)CC(=O)OC(C)(C)C)c1ccccc1	1	-3%	-24%	20µM*	-14%	?
CC(C)n1c(O)c(C2c3cc(Cl)ccc3Oc3[nH]c(=O)n(C(C)C)c(=O)c32)c(=O)[nH]c1=O (stereo not given)	4	2%	6.3µM*	11µM*	14µM*	4µM*
CC(C)(C)c1cc(C=C(C#N)C#N)cc(Br)c1O	.	.	.	.	.	27µM*
CC(C(O)c1ccccc1)N(C)C/C=C/c1ccccc1 (stereo not given)	.	.	.	i	.	-20%
Cc1ccc(Cl)cc1N1CCN(C(=O)c2cn(CC(C)C)c(=O)c3c2c2ccccc2n3C)CC1	.	.	0%	?	1%	?
CC(=O)/C=C/c1ccccc1	-25	0%	3%	i	-8%	4%
CN(C)C1(CNC(=O)Nc2ccc(Cl)c(Cl)c2)CCCCC1	2	4%	?	?	16µM*	?
Cc1ccc(C(=O)c2cn(CC(=O)Nc3ccc(C(C)C)cc3)c3nc(C)ccc3c2=O)cc1	.	.	8%	?	3%	-2%
Cc1cccc(-c2noc(CN(C(=O)C(c3ccccc3)c3ccccc3)C(C)C)n2)c1	8	?	-15%	i	-1%	-16%
COc1cc(C)c(CNCCc2c[nH]c3ccccc23)cc1C	14	-12%	?	?	11µM*	.
SMILES	Giardia killer	uPA surface inh	TGFb inhibitor	S2 tox	HepG2 tox	ATXN2 expr inh
CCOc1ccc(N2CC(c3nc4ccccc4n3CCC3CCCCC3)CC2=O)cc1 (stereo not given)	.	.	-9%	?	-3%	16%
O=C(c1ccccc1Cl)N1CCC(c2nc3ccccc3s2)CC1	.	.	?	?	-19%	0%
COc1ccc(NC(=O)c2sc3nc4c(cc3c2N)N2CCC4CC2)cc1OC	.	.	?	?	-50%	-26%
CCCCn1nnnc1C(c1ccc(OC)cc1)N1CCC2(CC1)C(=O)NCN2c1ccccc1 (stereo not given)	.	.	?	?	-36%	-24%
O=C1CN=C(c2ccccc2)c2c(sc3c2CCCC3)N1	0	4.5µM*	-14%	?	-38%	-19%
CCCCCCC(=O)N/N=C/c1c(O)n(CCc2ccccc2)c(=O)[nH]c1=O	22	0%	-18%	?	-13%	18µM*
Cc1cn([C@@H](CCCCNC(=O)OC(C)(C)C)C(=O)NCCCCCCCCCCC(=O)N2CCN(C(=O)OC(C)(C)C)CC2)nn1	2	?	11µM*	16µM*	-11%	?
Oc1cc(Cl)ccc1Oc1ccc(Cl)cc1Cl	3	-6%	18µM*	40µM*!	-65%	40µM*!
CCC(CC)NCc1c[nH]c2ccccc12	5	4.5µM*	0%	?	-9%	-14%
COc1cc2c(cc1OC)-c1c(OC)c(OC)cc3ccnc(c13)C2=O	-84*	?	12%	?	-27%	-35%
Cc1c(C(=O)Nc2cccc(C(F)(F)F)c2)cc(-c2ccccc2)n1CCCN1CCOCC1	.	.	.	.	.	-14%
